Compound activity deposited in PubChem by National Center for Advancing Translational Sciences (NCATS).
Sampled rows, rich in hits. Any-hit rate of the full collection: about 9.2%.
NPC1 prom act: qHTS Assay for NPC1 Promoter Activators; Huh7 NPC1 promoter luciferase reporter, 24 h; Potency, µM (series often up to 9.22 µM), for the others: top-dose activation, usual class: activators; actives 2.4% (n = 320,000); AID 485313, 2010; further: % of control where 0% means no effect; nearly all actives have a fitted effect of over 60% in size
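In 1536-well qHTS, Huh7 cells harboring an NPC1 promoter–luciferase construct received compound for 24 h; activation was quantified by luminescence following luciferase reagent addition.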
SMN2 splice enh: qHTS Assay for Enhancers of SMN2 Splice Variant Expression; HEK293 SMN2-luciferase splicing reporter, luminescence, 30-36 h; Potency, µM (series often up to 46.1 µM), for the others: at the top dose activity change, positive = activation, actives largely listed as activators; actives 2.8% (n = 210,000); further: % of control where 0% means no effect; nearly all actives have a fitted effect of over 55% in size
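qHTS luciferase splicing reporter: luminescence rises when SMN2 exon 7 is included in transfected HEK293 cells. Compound exposure lasted 30-36 h at 37C, with 4.5 mM final sodium butyrate as control, followed by a ONE-Glo read.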
Rab9 prom act: qHTS Assay for Rab9 Promoter Activators. Potency, µM (highest dose often 9.22 µM), inactives show at the top dose activation, negative = inhibition, most hits filed as activators. Huh7 Rab9 promoter-luciferase reporter, luminescence, 24 h. actives 2.8% (n = 320,000). AID 485297, 2010; further: % of control where 0% means no effect; nearly all actives have a fitted effect of over 60% in size
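Measured in stably transfected Huh7 cells bearing a Rab9 promoter–luciferase construct: 24 h compound treatment at 37 °C, followed by luminescence detection.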
ELG1 repair inh: qHTS screen for small molecules that inhibit ELG1-dependent DNA repair in human embryonic kidney (HEK293T) cells expressing luciferase-tagged ELG1 | HEK293T ELG1-luciferase reporter, luminescence, 16 h; DNA damage induced by 5-fluorouridine | actives 2.3% (n = 330,000) | Potency, µM (series often up to 46.1 µM), inactives show at the top dose activity change, negative = inhibition, most hits filed as inhibitors; further: on the % scale 0 is the no-effect control and ±100 the full control effect; nearly all actives have a fitted effect of over 55% in size
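Step one: seed 2,000 cells per well. Step two: pin-transfer compound or DMSO alongside 5-fluorouridine. Step three: incubate 16 hr, 37 °C, 5% CO2. Step four: add ONE-Glo, wait 30 min, read luminescence.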
ELG1 genotox: qHTS screen for small molecules that induce genotoxicity in human embryonic kidney (HEK293T) cells expressing luciferase-tagged ELG1 | actives 1.3% (n = 330,000) | HEK293T ELG1-luciferase reporter, luminescence, 16 h | Potency, µM (highest dose often 46 µM), without a hit: at the highest dose activity change, positive = activation, actives largely listed as activators; further: % of control where 0% means no effect; nearly all actives have a fitted effect of over 60% in size
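Step 1: seed 2,000 HEK293T ELG1-luciferase cells per well. Step 2: add compound or DMSO, incubate 16 hr at 37 °C. Step 3: ONE-Glo, 30 min at room temperature, read luminescence.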
FLuc modulator: qHTS profiling assay for firefly luciferase inhibitor/activator using purifed enzyme and Km concentrations of substrates (counterscreen for miR-21 project). Luciferin 4-monooxygenase (Photinus pyralis), P08659. purified FLuc, Km substrates, luminescence inhibition. Potency, µM (doses to about 57.5 µM), inactives show at the top dose activity change, negative = inhibition, most hits filed as inhibitors. actives 6.9% (n = 360,000);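 further: plate controls were vehicle for no effect and reference inhibitor for full effect; nearly all actives have a fitted effect of over 55% in size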
Target sequence (P08659 whole entry, looked up): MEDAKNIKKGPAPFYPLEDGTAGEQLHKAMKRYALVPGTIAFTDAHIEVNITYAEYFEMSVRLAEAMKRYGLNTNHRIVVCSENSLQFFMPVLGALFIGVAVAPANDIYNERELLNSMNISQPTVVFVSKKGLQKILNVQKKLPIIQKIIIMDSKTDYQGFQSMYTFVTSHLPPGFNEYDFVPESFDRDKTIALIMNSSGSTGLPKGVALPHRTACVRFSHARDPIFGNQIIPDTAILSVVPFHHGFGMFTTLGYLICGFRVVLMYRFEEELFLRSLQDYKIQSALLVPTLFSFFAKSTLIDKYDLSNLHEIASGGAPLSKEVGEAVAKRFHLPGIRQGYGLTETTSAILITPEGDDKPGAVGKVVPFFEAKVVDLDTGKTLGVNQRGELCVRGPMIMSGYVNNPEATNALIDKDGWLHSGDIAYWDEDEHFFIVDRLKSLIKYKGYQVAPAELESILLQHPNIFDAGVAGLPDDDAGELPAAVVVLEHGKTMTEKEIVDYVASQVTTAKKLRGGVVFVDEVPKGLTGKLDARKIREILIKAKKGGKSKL
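Biochemical qHTS of compounds, final roughly 60 µM downward over six points, against 10 nM purified firefly luciferase using Km concentrations of substrates (10 uM D-luciferin, 10 uM ATP) in Tris acetate pH 7.5 buffer; luminescence output.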
* = called active by the depositor; u = inconclusive; x = no result given; [ ] = dose if it differs, or a comment. The call rests on the fitted dose curve; in most records, active means well fitted curve in the direction sought with a large enough effect; inconclusive means small, poorly fitted or top-dose-only effect, or another doubt; inactive means no such curve, though single readings can be large; an effect the other way counts as inactive or inconclusive. Potency means the concentration at half of the fitted maximal effect.

SMILES	NPC1 prom act	SMN2 splice enh	Rab9 prom act	ELG1 repair inh	ELG1 genotox	FLuc modulator
COC(=O)C1=C(C(=O)OC)[C@@H]2N(C)c3ccccc3[C@@]23C[C@@H](C(=O)OC)N(S(=O)(=O)c2ccc(C)cc2)C3=N1	x	-7%[9.22 µM]	x	x	x	x
Cc1cccc(C(=O)n2nc(-c3cccnc3)nc2NCc2ccc(F)cc2)c1	x	1%	x	x	x	-1%
COc1ccc(CCNC(=O)COc2ccc(S(=O)(=O)NC3CCCCC3)cc2Cl)cc1	-4%	-23%	-10%	u	-13%	3%
CCN(c1ccccc1)c1ncnc2c1cnn2-c1ccc(OC)cc1	x	x	x	x	x	6.7µM*
COc1cccc(C(=O)Nc2ccc(C(=O)OCc3cc(=O)n4nc(C5CC5)sc4n3)cc2)c1	x	x	x	x	x	0%
Cc1cc(C(=O)NC(C)CCc2ccccc2)ccc1[N+](=O)[O-] (stereo unspecified)	10%	x	1%	u	-1%	4%
CCc1ccc(NC(=O)/C(C#N)=C/c2cc3ccc(C)cc3nc2N2CCOCC2)cc1	-2%	-28%	-6%	-13%	6%	-1%
CC(C)Cc1nnc(NC(=O)Nc2ccccc2)s1	u	11µM*	3.2µM*	u	u	17µM*
Cc1occc1C(=O)Nc1sc2c(c1C(N)=O)CCCCC2	u	u	u	u	10µM*	2.7µM*
COc1ccc(NC(=O)COc2ccc3c(c2)OCO3)cc1	15%	x	11%	u	-3%	u
CS(=O)(=O)c1ccc2nc(NC(=O)c3ccccc3)sc2c1	0.63µM*	x	0.5µM*	u	u	2.1µM*
Cn1cc(C(=O)c2ccc(Cl)cc2Cl)cc1C(=O)N/N=C(\N)COc1ccccc1	-5%	-7%	2%	-28%	-12%	0%[2.3 µM]
CC(=O)Nc1cccc(C(=O)N/N=C/c2cccnc2)c1	2%	4%	11%	30%	9%	u
Cc1ccc(C2c3cccn3CCN2S(=O)(=O)c2ccc([N+](=O)[O-])cc2)cc1 (stereo unspecified)	x	x	x	x	x	-5%
CC(C)c1ccc(NC(=O)CCc2ccccc2)cc1	26%	x	u	u	u	24µM*
O=c1oc(Nc2cccc(F)c2)nc2ccccc12	2.2µM*	u	2.2µM*	u	18µM*	u
Fc1ccccc1-c1nc(-c2ccncc2)no1	1.8µM*	x	1.8µM*	u	u	8.5µM*
CC(C)(C)N(Cc1ccccc1)C(=O)COc1cccnc1[N+](=O)[O-]	-1%	x	6%	-14%	0%	1%
CCOC(=O)N1CCN(Cc2nc3cc(NC(=O)c4ccccc4Cl)ccc3n2C(C)C)CC1	x	x	x	x	x	1%
CN(C)c1ccc(N=Nc2ccccc2C(=O)OCC(=O)N2CCCCCC2)cc1	18%	25µM*	22%	u	1%	u
COc1ccccc1N1CCN(C(=O)c2cc3c(s2)CCC3)CC1	1%	-15%	0%	-16%	-2%	-3%
Cc1c(C(=O)Nc2ccc(F)cc2)nnn1-c1cccc(C(F)(F)F)c1	-5%	-66%	-2%	5.8µM*	4%	-9%
Cc1ccc(-c2nc(N/N=C/c3ccccc3[N+](=O)[O-])c3ccccc3n2)cc1	1.6µM*	u	3.5µM*	u	20%	0.76µM*
COc1ccc(N(CC(=O)NC2CCCCC2)C(=O)CCCC(=O)Nc2ccccn2)cc1	-4%	x	-4%	7%	-7%	2%
